# Screens deposited in PubChem by National Center for Advancing Translational Sciences (NCATS).
# IL1B secr inh – qHTS for Inhibitors of Inflammasome Signaling: IL-1-beta AlphaLISA Primary Screen; THP-1 LPS/ATP IL-1B secretion, AlphaLISA, 16 h; active compounds read low; activity change, % at 57.5 µM; AID 743279, 2014; 360,000 compounds, 4.7% hits; in the data active = activity change below about -50%; inconclusive = mostly about -30% to -49%
#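 THP-1 cells pretreated 1 hr with compounds (up to 57.5 uM final), then stimulated with LPS (250 ng/mL final) plus ATP (1.25 mM final); secreted IL-1B measured by AlphaLISA after 16 hr, decreased signal indicating inhibition.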
# DT40 TDP1 CPT – qHTS for Inhibitors of human tyrosyl-DNA phosphodiesterase 1 (TDP1): qHTS in cells in presence of CPT; chicken DT40 Tdp1-/-;hTDP1 cells + 20 nM CPT, ATP luminescence, 48 h; Potency, µM (titrated, usually from 46.2 µM), inactives show at the top dose activity change, negative = growth inhibition, hits mostly inhibitors; 420,000 compounds, 12% hits; AID 686979, 2013; note: potency is the fitted concentration of half-maximal effect; nearly all actives have a fitted effect of over 55% in size
#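 Cell growth measured by CellTiter-Glo luminescence after a minimum 48 h, 37 C compound exposure with 20 nM CPT in Tdp1-knockout DT40 cells stably expressing hTDP1, seeded 400/well; qHTS titration format.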
# HT1080 IDH1KD tx – qHTS for induction of synthetic lethality in tumor cells producing 2HG: qHTS for the HT-1080-IDH1KD cell line; HT-1080 IDH1 knockdown viability, ATP luminescence, 48 h; 360,000 compounds, 2% hits; Potency, µM (doses to about 46.1 µM), for the others: top-dose activity, negative = toxicity, actives largely listed as cytotoxic;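 note: potency is the fitted concentration of half-maximal effect; 0% = DMSO wells and -100% = cell-free medium wells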
#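 After a 2 h attachment period, IDH1KD HT-1080 cells took pin-transferred compound for 48 h at 37 °C; ATP-based luminescence after 10 min room-temperature reagent incubation reported viability.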
# uPA generation – qHTS for Inhibitors of Cell Surface uPA Generation. cell surface uPA generation assay, qHTS. 330,000 compounds, 0.31% hits. Potency, µM (doses to about 38.3 µM), without a hit: at the highest dose activity change, negative = inhibition, usual class: inhibitors; active = well fitted inhibition curve with a large enough effect; inconclusive = small, poorly fitted or top-dose-only effect; inactive = no such curve, though single readings can be large or run the other way; tested in mouse RAW 264.7 cells; note: potency is the fitted concentration of half-maximal effect; nearly all actives have a fitted effect of over 55% in size
# DT40 TDP1 no CPT – qHTS for Inhibitors of human tyrosyl-DNA phosphodiesterase 1 (TDP1): qHTS in cells in absence of CPT; DT40 Tdp1-/- hTDP1 cells, no CPT, ATP luminescence, 48 h; Potency, µM (top dose mostly 46.2 µM), for the others: at the top dose activity change, negative = growth inhibition, actives largely listed as inhibitors; 420,000 compounds, 15% hits; AID 686978, 2013; note: potency is the fitted concentration of half-maximal effect; nearly all actives have a fitted effect of over 55% in size
#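 No-CPT arm: Tdp1-/-;hTDP1 DT40 cells (400/well) plus compounds, incubated ≥48 hr at 37 °C. Readout CellTiter-Glo luminescence.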
# HT1080-NT tox – qHTS for induction of synthetic lethality in tumor cells producing 2HG: qHTS for the HT-1080-NT fibrosarcoma cell line. Potency, µM (titrated, usually from 46.1 µM), for inactives: at the top dose activity, negative = less viability, hits mostly cytotoxic. 360,000 compounds, 1.6% hits. HT-1080-NT fibrosarcoma viability, CellTiter-Glo ATP luminescence, 48 h;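 note: NT is the 2HG producing partner of a matched IDH1 knockdown line; potency is the fitted concentration of half-maximal effect; 0% = DMSO-treated cells and -100% = media-only wells without cells; nearly all actives have a fitted effect of over 55% in size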
#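 HT-1080-NT; 750 cells/well; 5% FBS RPMI; 48 h compound, 37 degrees C; CellTiter-Glo luminescence; curve fitting and curve-class assignment.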
# Numbers without * were called inactive; ? = inconclusive; · = no result shown; [ ] = remark or other dose. The list is not random: actives were taken first. Their share in the collection is about 19%. Unless noted, calls come from the whole dose curve; as a rule, active = well fitted curve in the direction sought with a large enough effect; inconclusive = small, poorly fitted or top-dose-only effect, or another doubt; inactive = no such curve, though single readings can be large; an effect the other way counts as inactive or inconclusive. Unless noted, % is set by controls: 0 for no effect and ±100 for the full control effect.
SMILES,IL1B secr inh,DT40 TDP1 CPT,HT1080 IDH1KD tx,uPA generation,DT40 TDP1 no CPT,HT1080-NT tox
COc1ccc(CNC(=O)c2cc(=O)[nH]c3ccc(S(=O)(=O)N4CCCC4)cc23)c(OC)c1,·,-1%,·,·,-16%,·
O=[N+]([O-])c1cccc(N=Nc2ccc(O)cc2O)c1,-68*,3.3µM*,5.8µM*,-20%,5.2µM*,?
CCOc1ccc(NC(=O)CSc2ncc3c(n2)-c2ccccc2N(Cc2ccccc2C)S3(=O)=O)cc1,·,-29%,·,·,-26%,·
COc1cccc(NC(=O)c2cccc(Cl)c2)c1,-22,1%,2%,?,-27%,4%
CC1(C(=O)NCc2ccccc2)CN(S(C)(=O)=O)CC(=O)N1CCc1c[nH]c2ccccc12 (configuration not stated),10,13µM*,0%,·,7%,-15%
Cn1cc(CN2CCC(n3nccc3NC(=O)Cc3ccccc3)CC2)cn1,-2,-4%,1%,9%,27%,-2%
CC(C)Nc1nc(NCCN2CCCC2)c2sc(-c3ccccc3)cc2n1,·,6.5µM*,?,·,13µM*,?
O=C(Cc1ccc(NC(=O)C2CCCN(C(=O)CCc3ccccc3)C2)cc1)Nc1cccc(C(=O)N2CCCC2)c1 (configuration not stated),7,23µM*,-4%,-19%,13µM*,5%
C/C(=N/NC(=O)c1cccs1)c1ccc(NC(=O)COc2ccc(Cl)cc2Cl)cc1,-11,15µM*,-16%,0%,?,-8%
CC1(C(=O)NCc2cccc3ccccc23)CCN1Cc1ccc(OC(F)(F)F)cc1 (configuration not stated),-30,?,?,·,?,?
COc1ccc(Nc2ccccc2C(=O)O)cc1,52,-2%,-5%,-6%,2%,1%
Cc1cccc(-n2c(=O)c3c(c4cc(C)ccc4n3C)n(CC(=O)N3CCCC3)c2=O)c1,·,-6%,·,·,2%,·
Cc1cc(C)c2c(N)c(C(=O)NN3CC(=O)N(c4ccccc4)CC3=O)sc2n1,9,1%,2%,15%,-4%,2%
CNS(=O)(=O)c1cn(CC(=O)N(C)Cc2ccccc2)cc1S(=O)(=O)NC,-18,5%,2%,-1%,4%,-1%
Cc1n[nH]c(C)c1CCc1nc2c3ccccc3nc(SCC(=O)Nc3ccccc3F)n2n1,60,?,?,-1%,?,?
CCOC(=O)C(=O)NNc1ccc(F)cc1,-14,18%,8.2µM*,-3%,0%,12µM*
Cn1c(CC(=O)Nc2ccccc2)nnc1SCC(=O)NC1CCCC1,-14,-3%,-1%,5%,-29%,2%
Cc1cc(C)n(CCNC(=O)[C@H]2O[C@@H](n3ccc(=O)[nH]c3=O)[C@H](O)[C@@H]2O)n1,-24,0%,0%,·,0%,20%
COc1ccc(S(=O)(=O)N2CCC(C(=O)N[C@H](C(=O)N3CCCCCC3)C(C)C)CC2)cc1,0,?,1%,0%,-5%,8%
Cc1ccc(-c2csc(N3CCN(c4ccc5nc(-c6ccncc6)n(CCN6CCCCC6)c5c4)CC3)n2)cc1,6,?,-7%,2%,?,1%
COc1ccccc1N1CCN(S(=O)(=O)CCNC(=O)c2cc(OC)c(OC)c(OC)c2)CC1,68,?,?,13µM*,?,?
O=C(Nc1cccc(S(=O)(=O)N2CCOCC2)c1)c1ccc(Cl)nc1,26,16µM*,0%,?,23µM*,-9%
COc1ccccc1N(C)S(=O)(=O)c1ccc(C(=O)OCC(=O)Nc2ccccc2F)cc1,44,-5%,-3%,2%,8%,1%
COc1ccc(NC(=O)c2ccco2)cc1NC(=O)C(C)(C)Oc1ccc(Cl)cc1,·,18µM*,·,·,?,·
COc1ccc(OCCN2CCC(C(=O)NC(c3ccc(Cl)cc3)c3cnccn3)CC2)cc1 (configuration not stated),-54*,?,-19%,·,?,-14%
